These results are taken from PubChem BioAssay.

Structures are written as SMILES.

Tested on in one assay: not listed separately
Briefly: probe aNog binding to arrayed compounds – biochemical, biotinylated probe, 635/667 nm fluorescence, primary screen (AID 1115).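 Further: probe is biotinylated aNog protein used at 0.15 µg/mL for 1 h at 4 C; z-score combines 667 nm fluorescence of each spot with its signal to noise.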 Conditions: small-molecule microarray, higher = more signal.
`CCOC(=O)C[C@H]1[C@H](OC(=O)Cc2ccc3c(c2)OCO3)[C@@H](NC(=O)C2CCCCC2)c2cc(OCCCO)ccc2N1C(=O)c1ccc2ccccc2n1` yielded a composite z-score of 0.0862.
Turning to `CN1C(=O)C2C=CC(C(O)c3c(F)cccc3Cl)N(Nc3ccccc3)C2C1=O` (stereo unspecified), the composite z-score was found to be 0.707.
The compound `COCCCNC(=O)[C@]1(Cc2ccccc2CN=[N+]=[N-])N=C(c2ccc(OCCCO)cc2)O[C@@H]1c1ccccc1` showed a composite z-score of -0.225.
On the same count and under the same terms, as for `[N-]=[N+]=NCc1ccccc1C[C@@]1(C(N)=O)N=C(c2ccc(OCCCO)cc2)O[C@@H]1c1ccccc1CN=[N+]=[N-]`, the figure is 1.08; as for `COC(=O)[C@@]1(Cc2ccc(OC)cc2)[C@H]2c3cc(C(=O)N4CCCC4)n(CCc4cc5ccccc5[nH]4)c3C[C@H]2CN1C(=O)c1ccccc1`, 2.21.
On the same count and under the same terms, the value for `COCCOC(=O)N1C(=O)[C@@]2(c3cc(C#Cc4ccc(OC)cc4)ccc31)[C@H](C(=O)NC[C@H](O)c1ccccc1)[C@H]1C(=O)O[C@H](c3ccccc3)[C@H](c3ccccc3)N1[C@@H]2c1ccc(O)cc1` was 0.369; that for `C=CC[C@@]12N=C(c3ccc(OCCCO)cc3)O[C@@H]1c1ccccc1N(CCS(=O)(=O)c1ccccc1)C2=O` was -0.0569.
The same measure, in the same setting: as for `C=CCN1C(=O)[C@]2(CC=C)N=C(c3ccc(OCCCO)cc3)O[C@@H]2c2ccccc21`, the figure is 0.0962; as for `Cc1ccc(S[C@]2(C(=O)NCC(C)C)CC(=O)N(Cc3ccccc3Cl)[C@@H]2c2ccc(CO)cc2I)cc1`, 0.515.
Compound `COc1ccccc1CN1C(=O)c2ccccc2[C@](Cc2ccccc2I)(C(=O)NC(C)C)[C@@H]1c1ccc(CO)cc1` yielded a composite z-score of -0.402.
The compound `CCOc1cc(C(O)C2C=CC3C(=O)N(C4CCCCC4)C(=O)C3N2Nc2ccc(OC)cc2)ccc1O` (stereo unspecified) displayed a composite z-score of 0.796.
`COCCOC(=O)N1C(=O)[C@@]2(c3cc(C#Cc4ccc(OC)cc4)ccc31)[C@H](C(=O)N1CCCCCCC1)[C@H]1C(=O)O[C@H](c3ccccc3)[C@H](c3ccccc3)N1[C@@H]2c1ccc(O)cc1` gave a composite z-score of 1.18.
Turning to `C=C(C(=O)CC[C@H](OC(=O)c1cccnc1)c1ccc(CO)o1)C(C)C`, the composite z-score worked out at 0.013.
On to `COC(=O)[C@H](Cc1ccccc1)N1CC(/C=C/C2CC2)=C[C@@H]1[C@@H](O)Cc1ccccc1`, for which the composite z-score amounted to 0.131.
Same read-out and setting: the value for `COC(=O)[C@@]1(Cc2ccc(OC)cc2)[C@H]2c3cc(C(=O)N(C)C)n(Cc4nc5ccccc5[nH]4)c3C[C@H]2CN1C(=O)c1ccccc1` was 1.81; that for `CN(C)C(=O)[C@]1(CCC(=O)OC(C)(C)C)N=C(c2ccc(OCCCO)cc2)O[C@@H]1c1ccccc1` was 0.289; that for `COCCOC(=O)N1C(=O)[C@@]2(c3cc(C#CC4(O)CCCCCC4)ccc31)[C@H](C(N)=O)[C@H]1C(=O)O[C@H](c3ccccc3)[C@H](c3ccccc3)N1[C@@H]2c1ccccc1OCCO` was -0.531.
The same measure, in the same setting: as for `Cc1ccc(S[C@]2(C(=O)NCC(F)(F)F)CC(=O)N(Cc3ccccc3)[C@@H]2c2ccc(CO)cc2)cc1`, the figure is -0.186; as for `COCCCNC(=O)[C@@]1(Sc2ccc(C)cc2)CC(=O)N(C2Cc3ccccc3C2)[C@@H]1c1ccc(CO)cc1I`, -0.0621.
On the same count and under the same terms, as for `C=CC[C@]1(C(=O)N(C)C)N=C(c2ccc(OCCCO)cc2)O[C@H]1c1ccccc1N=[N+]=[N-]`, the figure is -0.0009; as for `CCOC(=O)C1=CC[C@@H](c2ccccc2C(F)(F)F)N(S(=O)(=O)c2ccc(C)cc2)C1`, -0.395.
Compound `CC(C)C(O)C1C=CC2C(=O)N(C)C(=O)C2N1N(c1ccccc1)c1ccccc1` (stereo unspecified) had a composite z-score of 0.603.
Same read-out and setting: as for `CCOC(=O)C1=CC[C@@H](c2ccc([N+](=O)[O-])cc2)N(S(=O)(=O)c2ccc(C)cc2)[C@H]1c1ccccc1`, the figure is 0.506; as for `[N-]=[N+]=NCc1ccccc1C[C@@]1(C(=O)N2CCCCC2)N=C(c2ccc(OCCCO)cc2)O[C@@H]1c1ccccc1N=[N+]=[N-]`, -0.919; as for `C=C(/C(=C/C[C@@H](OC(=O)c1ccncc1)c1ccccc1OCCO)c1cc(C(=O)OC)ccc1OC)C(C)C`, -0.025.
`COCCOC(=O)N1C(=O)[C@@]2(c3cc(C#CC4(O)CCCCCC4)ccc31)[C@H](C(N)=O)[C@H]1C(=O)O[C@H](c3ccccc3)[C@H](c3ccccc3)N1[C@@H]2c1ccc(O)cc1` gave a composite z-score of 0.225.

For a further assay, the target named is Torsin-1A-interacting protein 1 (Homo sapiens) (UniProt Q5JTV8). As to the kind of experiment: compound microarray binding of lysate hLAP1 – cell lysate, small-molecule microarray, COS7 lysate, 635/667 nm fluorescence, primary screen (AID 1116). Conditions: 635 nm fluorescence, higher = more signal.
Chain of Torsin-1A-interacting protein 1 (Homo sapiens) (Q5JTV8 whole entry, looked up): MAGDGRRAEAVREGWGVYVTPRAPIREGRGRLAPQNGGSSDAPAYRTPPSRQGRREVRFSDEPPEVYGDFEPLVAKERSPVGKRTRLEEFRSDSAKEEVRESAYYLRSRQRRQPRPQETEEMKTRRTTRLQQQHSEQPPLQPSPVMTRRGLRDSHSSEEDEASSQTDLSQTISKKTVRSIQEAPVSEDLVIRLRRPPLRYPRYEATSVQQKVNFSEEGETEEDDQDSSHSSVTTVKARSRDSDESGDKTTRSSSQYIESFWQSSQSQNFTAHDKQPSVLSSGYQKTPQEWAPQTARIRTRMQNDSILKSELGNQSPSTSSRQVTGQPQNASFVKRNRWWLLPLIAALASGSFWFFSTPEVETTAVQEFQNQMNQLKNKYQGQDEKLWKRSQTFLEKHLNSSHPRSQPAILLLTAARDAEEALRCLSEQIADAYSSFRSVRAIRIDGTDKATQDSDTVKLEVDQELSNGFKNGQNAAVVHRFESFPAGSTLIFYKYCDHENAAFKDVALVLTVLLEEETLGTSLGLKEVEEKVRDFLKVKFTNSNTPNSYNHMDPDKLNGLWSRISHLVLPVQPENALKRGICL
In the case of `COC(=O)[C@@]1(Cc2ccccc2)[C@H]2c3cc(C(=O)N4CCCC4)[nH]c3C[C@H]2CN1C(=O)c1ccccc1`, the composite z-score is 1.96.
Still for that read-out and setting: as for `O=C(O)[C@H](Cc1ccccc1)n1cc(-c2ccccn2)nn1`, the figure is 0.524.
In the case of `O=C1O[C@@H](c2ccccc2)[C@@H](c2ccccc2)N2[C@@H](c3ccccc3OCCO)[C@]3(C(=O)Nc4ccc(C#CCCO)cc43)[C@@H](C(=O)N3CCN(c4ncccn4)CC3)[C@H]12`, the composite z-score worked out at 0.744.
`COc1ccc([Si](C)(C)[C@@H]2[C@@H](CCO)O[C@]3(C(=O)N(Cc4cccc(N5C(=O)c6ccccc6Oc6ccccc65)c4)c4ccccc43)[C@H]2C)cc1` came in with a composite z-score of 0.0437.
Same read-out and setting: as for `CN(C)CCCN1C(=O)[C@@]2(c3ccc([N+](=O)[O-])cc3)CC(=O)N(CC34CC5CC(CC(C5)C3)C4)[C@@H]2c2ccc(CO)cc21`, the figure is -0.301.
Turning to `C[C@]12C(=O)N(CCCCCCO)[C@@H]3C(=O)N(c4ccc(Cl)cc4)CC=CC31O[C@@H]1/C=C\CCCOC(=O)C12` (stereo partly specified), the composite z-score stood at 0.121.
For `CC1CC/C=C\[C@H]2OC34C=CCN(c5ccc6ccccc6c5)C(=O)[C@H]3N(C(CO)C(C)C)C(=O)[C@@H]4C2C(=O)O1` (stereo partly specified), the composite z-score was -0.203.
On to `O=C1O[C@@H](c2ccccc2)[C@@H](c2ccccc2)N2[C@@H](c3ccc(O)cc3)[C@]3(C(=O)Nc4ccc(C#CC5=CCCCC5)cc43)[C@@H](C(=O)N3CCN(c4ncccn4)CC3)[C@H]12`, for which the composite z-score is 0.951.
For the compound `C[C@H]1ON(c2ccc(C(=O)OC(C)(C)C)cc2)[C@@H](c2ccc(O)cc2)[C@@H]1C(=O)N1C(=O)OC[C@@H]1c1ccccc1`, the composite z-score is 0.165.
As to `CCOC(=O)C[C@H]1[C@H](OC(=O)Cc2ccc3c(c2)OCO3)[C@@H](NC(=O)C2CCCCC2)c2cc(OCCCO)ccc2N1C(=O)c1ccc2ccccc2n1`, the composite z-score stood at 0.746.
Take `CN1C(=O)C2C=CC(C(O)c3c(F)cccc3Cl)N(Nc3ccccc3)C2C1=O` (stereo unspecified): the composite z-score was determined as 0.0127.
`COCCCNC(=O)[C@]1(Cc2ccccc2CN=[N+]=[N-])N=C(c2ccc(OCCCO)cc2)O[C@@H]1c1ccccc1` showed a composite z-score of 1.
The compound `[N-]=[N+]=NCc1ccccc1C[C@@]1(C(N)=O)N=C(c2ccc(OCCCO)cc2)O[C@@H]1c1ccccc1CN=[N+]=[N-]` returned a composite z-score of 0.623.
As to `COC(=O)[C@@]1(Cc2ccc(OC)cc2)[C@H]2c3cc(C(=O)N4CCCC4)n(CCc4cc5ccccc5[nH]4)c3C[C@H]2CN1C(=O)c1ccccc1`, the composite z-score is 2.4.
Regarding `COCCOC(=O)N1C(=O)[C@@]2(c3cc(C#Cc4ccc(OC)cc4)ccc31)[C@H](C(=O)NC[C@H](O)c1ccccc1)[C@H]1C(=O)O[C@H](c3ccccc3)[C@H](c3ccccc3)N1[C@@H]2c1ccc(O)cc1`, the composite z-score was 1.37.
Compound `C=CC[C@@]12N=C(c3ccc(OCCCO)cc3)O[C@@H]1c1ccccc1N(CCS(=O)(=O)c1ccccc1)C2=O` showed a composite z-score of 0.676.
Compound `C=CCN1C(=O)[C@]2(CC=C)N=C(c3ccc(OCCCO)cc3)O[C@@H]2c2ccccc21` registered a composite z-score of 1.14.
Still for that read-out and setting: the value for `Cc1ccc(S[C@]2(C(=O)NCC(C)C)CC(=O)N(Cc3ccccc3Cl)[C@@H]2c2ccc(CO)cc2I)cc1` was 0.359; that for `COc1ccccc1CN1C(=O)c2ccccc2[C@](Cc2ccccc2I)(C(=O)NC(C)C)[C@@H]1c1ccc(CO)cc1` was 0.855.
In turn, `CCOc1cc(C(O)C2C=CC3C(=O)N(C4CCCCC4)C(=O)C3N2Nc2ccc(OC)cc2)ccc1O` (stereo unspecified) returned a composite z-score of 0.327.
The same measure, in the same setting: the value for `COCCOC(=O)N1C(=O)[C@@]2(c3cc(C#Cc4ccc(OC)cc4)ccc31)[C@H](C(=O)N1CCCCCCC1)[C@H]1C(=O)O[C@H](c3ccccc3)[C@H](c3ccccc3)N1[C@@H]2c1ccc(O)cc1` was 0.604; that for `C=C(C(=O)CC[C@H](OC(=O)c1cccnc1)c1ccc(CO)o1)C(C)C` was 1.18.
On the same count and under the same terms, as for `COC(=O)[C@H](Cc1ccccc1)N1CC(/C=C/C2CC2)=C[C@@H]1[C@@H](O)Cc1ccccc1`, the figure is 0.0412.
In turn, `COC(=O)[C@@]1(Cc2ccc(OC)cc2)[C@H]2c3cc(C(=O)N(C)C)n(Cc4nc5ccccc5[nH]4)c3C[C@H]2CN1C(=O)c1ccccc1` yielded a composite z-score of 0.564.
The same measure, in the same setting: as for `CN(C)C(=O)[C@]1(CCC(=O)OC(C)(C)C)N=C(c2ccc(OCCCO)cc2)O[C@@H]1c1ccccc1`, the figure is 2.76; as for `COCCOC(=O)N1C(=O)[C@@]2(c3cc(C#CC4(O)CCCCCC4)ccc31)[C@H](C(N)=O)[C@H]1C(=O)O[C@H](c3ccccc3)[C@H](c3ccccc3)N1[C@@H]2c1ccccc1OCCO`, 0.529; as for `Cc1ccc(S[C@]2(C(=O)NCC(F)(F)F)CC(=O)N(Cc3ccccc3)[C@@H]2c2ccc(CO)cc2)cc1`, 0.122.
For `COCCCNC(=O)[C@@]1(Sc2ccc(C)cc2)CC(=O)N(C2Cc3ccccc3C2)[C@@H]1c1ccc(CO)cc1I`, the composite z-score is -0.354.
The same measure, in the same setting: the value for `C=CC[C@]1(C(=O)N(C)C)N=C(c2ccc(OCCCO)cc2)O[C@H]1c1ccccc1N=[N+]=[N-]` was 0.959; that for `CCOC(=O)C1=CC[C@@H](c2ccccc2C(F)(F)F)N(S(=O)(=O)c2ccc(C)cc2)C1` was 1.5.
Turning to `CC(C)C(O)C1C=CC2C(=O)N(C)C(=O)C2N1N(c1ccccc1)c1ccccc1` (stereo unspecified), the composite z-score was 0.251.
On the same count and under the same terms, as for `CCOC(=O)C1=CC[C@@H](c2ccc([N+](=O)[O-])cc2)N(S(=O)(=O)c2ccc(C)cc2)[C@H]1c1ccccc1`, the figure is 0.378; as for `[N-]=[N+]=NCc1ccccc1C[C@@]1(C(=O)N2CCCCC2)N=C(c2ccc(OCCCO)cc2)O[C@@H]1c1ccccc1N=[N+]=[N-]`, 0.209; as for `C=C(/C(=C/C[C@@H](OC(=O)c1ccncc1)c1ccccc1OCCO)c1cc(C(=O)OC)ccc1OC)C(C)C`, 0.568.
The same measure, in the same setting: the value for `COCCOC(=O)N1C(=O)[C@@]2(c3cc(C#CC4(O)CCCCCC4)ccc31)[C@H](C(N)=O)[C@H]1C(=O)O[C@H](c3ccccc3)[C@H](c3ccccc3)N1[C@@H]2c1ccc(O)cc1` was 0.0793.
